experiment: circadian clock period modulators, cell-based, LOPAC library, luminescence reporter (AID 2774); settings: circadian reporter cells, at 7 µM, actives lie on both sides; call rule not given here;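 further: values are relative to mean of DMSO wells on each plate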

Period change, inactive:
CNC[C@H](O)c1cccc(O)c1 -0.48 h
CC(=O)N[C@@H](CS)C(=O)O 0.1 h
NCCCC(=O)O 0.105 h
NC[C@H](O)c1ccc(O)c(O)c1 0.04 h
NC(=O)NO -0.055 h
Nc1c2c(nc3ccccc13)CCCC2O (stereo not drawn) 0.15 h
Cn1c(=O)c2c(ncn2C)n(C)c1=O 0.03 h
CCCCC1C(=O)N(c2ccccc2)N(c2ccccc2)C1=O 0.01 h
NC(Cc1ccc(Cl)cc1)C(=O)O (stereo not drawn) -0.015 h
CC(=O)Oc1ccccc1C(=O)O -0.135 h
NS(=O)(=O)c1cc2c(cc1Cl)NC(C1CC3C=CC1C3)NS2(=O)=O (stereo not drawn) 0.225 h
NC(=O)c1ncn([C@@H]2O[C@H](CO)[C@@H](O)[C@H]2O)n1 0.065 h
O=C(O)CCCCCCCC(=O)O 0.115 h
